Compounds with a hit are over-represented: about 4.6% of the library has one in this group of screens.
tim23-1 inh: growth inhibitors of tim23-1 mutant yeast; S. cerevisiae tim23-1 growth, BacTiter-Glo luminescence, 24 h; inhibition, % at 20 µM; 1.3% of 330,000 active;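 active = growth inhibition of the mutant yeast at or above 50%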;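 note: temperature-sensitive mutant grown at 25 °C; plate controls were DMSO-treated mutant yeast for no effect and medium wells lacking yeast for full effect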
PfHsp90 yeast 2: inhibits growth of yeast expressing Plasmodium falciparum Hsp90; S. cerevisiae expressing PfHsp90, BacTiter-Glo ATP, 48 h; yeast lacking PDR1 and PDR3 efflux regulators; 0.32% of 310,000 active; AID 504621; inhibition, % at 9.4 µM;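 active = every replicate shows inhibition above about 80%, whatever the replicate mean, limit read from the data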;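 note: 0% = DMSO neutral controls and 100% = 20 µM radicicol positive controls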
SKKanGAS inh: inhibitors of SKKanGAS S. pyogenes growth in kanamycin (SK-promoter or general growth effect). 1.3% of 300,000 active. BacTiter-Glo, 6 h. inhibition, % at 7.5 µM;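 active = mean replicate score, as percent of positive control median, at least 50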;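 note: strain carries kanamycin resistance gene driven by streptokinase promoter and grows in 40 µg/ml kanamycin; loss of luminescence reflects streptokinase promoter inhibition or plain growth inhibition; 0% = median of DMSO wells and 100% = positive control at its reference dose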
V-ATPase pHluor: regulators of yeast V-ATPase proton transport. S. cerevisiae, pHLuorin cytosolic pH fluorescence. response, % at 10 µM. 0.37% of 350,000 active. AID 504577; in the data active = response mostly above about 7.3%, no sharp cut-off; inactive = mostly below about 5.4%; note: actives read high
tim10-1 inh: inhibits growth of tim10-1 mutant yeast | S. cerevisiae tim10-1 ts strain growth, BacTiter-Glo, 24 h | inhibition, % at 20 µM | 2.2% of 330,000 active;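 active = inhibition of at least 40%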;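 note: mutant grown at 25 °C; 0% = DMSO wells with yeast and 100% = wells holding no yeast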
TIM10 inh: inhibits growth of TIM10 yeast strain. S. cerevisiae TIM10 strain growth, BacTiter-Glo luminescence, 24 h. inhibition, % at 10 µM. 1.4% of 330,000 active. AID 463195;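 active = inhibition of 40% or more at the single tested concentration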;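 note: wild-type TIM10 isogenic control strain grown at permissive 25 °C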
VATPase regulator: modulates yeast V-ATPase proton transport; 2% of 980 active; response, % at 10 µM; shares compounds with V-ATPase pHluor; S. cerevisiae pHLuorin cytosolic pH; in the data active = response above about 24%;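 note: plate controls were vehicle wells for no effect and positive control wells for full effect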
* hit, by the source's call.

How did COc1nc(N(C)C)nc(N(C#N)S(=O)(=O)c2ccc(C)cc2)n1 do in these assays?
tim23-1 inh: -0.2; PfHsp90 yeast 2: 2.0; SKKanGAS inh: 0.3; V-ATPase pHluor: 11.0*; tim10-1 inh: -5.1; TIM10 inh: -3.1; VATPase regulator: -4.4

Results for COc1cccc(/C=N/NC(=O)C(=O)NCc2ccco2)c1OC ?
tim23-1 inh: 7.5; PfHsp90 yeast 2: -0.5; SKKanGAS inh: 4.5; V-ATPase pHluor: -2.9; tim10-1 inh: 20.9; TIM10 inh: 12.1

Results for Cc1ccc(NC(=O)CNC(=O)C2CCCCC2)nc1 ?
tim23-1 inh: -11.5; SKKanGAS inh: 12.3; V-ATPase pHluor: 2.0; tim10-1 inh: -26.5; TIM10 inh: -1.2

Results for COCc1ccc(C(=O)NC2CCCc3c2cnn3-c2ccc(C)c(C)c2)o1 (stereo not drawn) ?
tim23-1 inh: 29.8; PfHsp90 yeast 2: 9.3; SKKanGAS inh: 39.3; V-ATPase pHluor: 4.9; tim10-1 inh: 28.6; TIM10 inh: 17.4

Results for CCCCCOc1ccc(C(C)(O)C(CN2CCOCC2)c2ccccc2)cc1 (stereo not drawn) ?
tim23-1 inh: 25.3; PfHsp90 yeast 2: -25.2; SKKanGAS inh: 5.6; V-ATPase pHluor: 13.7*; tim10-1 inh: 0.3; TIM10 inh: 25.3; VATPase regulator: -1.1

How did CCC(C)NC(=O)CC(NS(=O)(=O)c1ccc(NC(C)=O)cc1)C(C)C (stereo not drawn) do in these assays?
tim23-1 inh: 4.8; PfHsp90 yeast 2: -1.5; SKKanGAS inh: -0.9; V-ATPase pHluor: 0.3; tim10-1 inh: 4.2; TIM10 inh: -5.9

What do the screens show for `CCN(CC)C(=O)c1[nH]cnc1C(=O)NC1CCN(C(=O)OC(C)(C)C)CC1`?
tim23-1 inh: -17.2; PfHsp90 yeast 2: 5.7; V-ATPase pHluor: -6.4; tim10-1 inh: 1.5; TIM10 inh: 4.4

What do the screens show for `C[C@@H]1CN([C@@H](C)CO)S(=O)(=O)c2ccc(Br)cc2O[C@H]1CN(C)C(=O)c1ccccc1`?
V-ATPase pHluor: 69.1*; VATPase regulator: 1.1

How did Cc1ccc(CNC(=O)C2CCC(CNS(=O)(=O)c3cccs3)CC2)cc1 (stereo not drawn) do in these assays?
tim23-1 inh: 2.4; PfHsp90 yeast 2: 3.0; SKKanGAS inh: 17.8; V-ATPase pHluor: -1.3; tim10-1 inh: -13.3; TIM10 inh: 5.1

How did COc1ccc(OC)c(N(CC(=O)NCC2CCCO2)S(=O)(=O)c2ccccc2)c1 (stereo not drawn) do in these assays?
tim23-1 inh: 19.1; PfHsp90 yeast 2: -33.9; SKKanGAS inh: -7.2; V-ATPase pHluor: 0.9; tim10-1 inh: 18.8; TIM10 inh: 2.6

What do the screens show for `CCCCN(CC)CCCNC(=S)Nc1ccc2nc3n(c(=O)c2c1)CCCCC3`?
tim23-1 inh: -3.6; PfHsp90 yeast 2: 7.9; SKKanGAS inh: -3.1; V-ATPase pHluor: 3.8; tim10-1 inh: 16.1; TIM10 inh: -10.9

Results for CCOC(=O)c1c(-c2ccc(C)o2)csc1NC(=O)CSc1nnc(C)s1 ?
tim23-1 inh: 27.5; PfHsp90 yeast 2: 10.8; SKKanGAS inh: -21.5; V-ATPase pHluor: 9.2*; tim10-1 inh: 4.3; TIM10 inh: -11.6; VATPase regulator: -1.4

Results for O=C(N/N=C/c1cccc([N+](=O)[O-])c1)c1ccc(CN2CCOCC2)cc1 ?
tim23-1 inh: 16.2; PfHsp90 yeast 2: 26.9; SKKanGAS inh: -12.9; V-ATPase pHluor: 13.8*; tim10-1 inh: 22.1; TIM10 inh: 8.0; VATPase regulator: -5.9

How did COc1ccccc1-c1cccc([C@@H]2C[C@H]3[C@@H](CN2)CON3C)c1 do in these assays?
PfHsp90 yeast 2: 4.7; V-ATPase pHluor: -1.6

Results for CN(C)CCNc1ncnc2oc(-c3ccccc3)c(-c3ccccc3)c12 ?
tim23-1 inh: -6.2; PfHsp90 yeast 2: 10.9; SKKanGAS inh: 4.8; V-ATPase pHluor: 1.5; tim10-1 inh: 18.9; TIM10 inh: 14.3

Results for COc1ccc(NC(=O)c2nc(S(=O)(=O)Cc3cccc(C)c3)ncc2Cl)c(OC)c1 ?
tim23-1 inh: 35.1; PfHsp90 yeast 2: -8.0; SKKanGAS inh: 3.0; V-ATPase pHluor: -31.5; tim10-1 inh: 31.6; TIM10 inh: 19.0

What do the screens show for `COc1ccc(CNC(=S)NCc2ccc(OC)cc2)cc1`?
tim23-1 inh: -4.7; PfHsp90 yeast 2: -16.2; SKKanGAS inh: 2.6; V-ATPase pHluor: 7.1*; tim10-1 inh: 9.5; TIM10 inh: -14.6; VATPase regulator: -1.1

How did CCOC(=O)C1=CNS(=O)(=O)NC1CCc1ccccc1 (stereo not drawn) do in these assays?
tim23-1 inh: 33.4; PfHsp90 yeast 2: -8.5; V-ATPase pHluor: -1.1; tim10-1 inh: 21.9; TIM10 inh: -3.3

What do the screens show for `CC(=O)N1CCN(c2cc3c(cc2F)c(=O)c(C(=O)O)cn3C2CC2)CC1`?
tim23-1 inh: 8.1; PfHsp90 yeast 2: -10.9; SKKanGAS inh: inconclusive; V-ATPase pHluor: 2.2; tim10-1 inh: -9.8; TIM10 inh: 9.0

Results for CCN(CC)CCCN(C(=O)c1ccco1)c1nc(-c2ccc(C)cc2)cs1 ?
tim23-1 inh: 5.1; PfHsp90 yeast 2: 8.8; SKKanGAS inh: -1.6; V-ATPase pHluor: -2.7; tim10-1 inh: 23.1; TIM10 inh: 14.3

How did CCOc1ccc(NC(=O)c2ccc(NS(=O)(=O)c3cccs3)cc2)cc1 do in these assays?
tim23-1 inh: 11.1; PfHsp90 yeast 2: -2.5; SKKanGAS inh: 11.4; V-ATPase pHluor: 0.2; tim10-1 inh: 8.7; TIM10 inh: -9.1

Results for CS(=O)(=O)N1CCN(C(=O)NC23CC4CC(CC(C4)C2)C3)CC1 ?
tim23-1 inh: -11.5; PfHsp90 yeast 2: -1.6; SKKanGAS inh: -4.6; V-ATPase pHluor: -0.1; tim10-1 inh: 12.8; TIM10 inh: -1.6

Results for Cc1ccc(-c2nnc(-n3ncc(C#N)c3N)c3ccccc23)cc1C ?
tim23-1 inh: -12.3; PfHsp90 yeast 2: 1.3; SKKanGAS inh: -0.6; V-ATPase pHluor: 9.9*; tim10-1 inh: 20.5; TIM10 inh: 2.5; VATPase regulator: -4.7

What do the screens show for `COc1ccc(C(=O)Nc2cc(C)nn2-c2ccc(C)cc2)cc1`?
tim23-1 inh: 17.5; PfHsp90 yeast 2: 5.4; SKKanGAS inh: 0.1; V-ATPase pHluor: 4.1; tim10-1 inh: 16.1; TIM10 inh: 0.5

What do the screens show for `CS(=O)(=O)N1CCCC(C(=O)Nc2ccccc2)C1` (stereo not drawn)?
tim23-1 inh: -3.9; PfHsp90 yeast 2: -6.5; SKKanGAS inh: 4.0; V-ATPase pHluor: 12.4*; tim10-1 inh: -11.1; TIM10 inh: -1.5; VATPase regulator: -0.7

How did O=c1c2c(-c3ccccc3)csc2ncn1/N=C/c1cccc([N+](=O)[O-])c1O do in these assays?
tim23-1 inh: 23.9; PfHsp90 yeast 2: 0.7; SKKanGAS inh: 3.3; V-ATPase pHluor: 81.8*; tim10-1 inh: 19.2; TIM10 inh: 16.4; VATPase regulator: 3.8
